Results published in PubChem BioAssay.
For part of these data: Results with a measured potency or affinity are listed apart. Active and inactive are the calls of the source. Unless noted, the rule behind the calls is not given here.

What was measured:
[1] = antimalarial activity against Dd2 strain (AID 2302;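 active = growth inhibition above 50% at the single 2 µM test dose, taken to imply half-maximal potency below 2 µM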;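 note: 0% = DMSO untreated growth and 100% = chloroquine plus artemisinin killed control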); conditions: P. falciparum Dd2 in RBCs, LDH growth readout, 72 h; at 2 µM; hits give high values
[2] = human hepatoma cell viability loss – ATP luminescence, cytotoxicity control for P. falciparum antimalarial project, primary screen (AID 2303;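 active = inhibition above 50%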;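 note: 0% = DMSO wells and 100% = digitonin-killed cells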); conditions: HepG2 viability, 24-48 h, at 10 µM, hits give high values
[3] = target: L-lactate dehydrogenase (Plasmodium falciparum (isolate CDC / Honduras)) (UniProt Q27743); assay: PfLDH activity inhibition – cell lysate, 3D7 strain, counter-screen for P. falciparum growth inhibition project (AID 2304);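 note: 0% = vehicle and 100% = reference inhibitor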; conditions: P. falciparum 3D7 crude extract, LDH APAD/NBT absorbance; at 2 µM; hits give high values
Chain of L-lactate dehydrogenase (Plasmodium falciparum (isolate CDC / Honduras)) (Q27743 whole entry, looked up): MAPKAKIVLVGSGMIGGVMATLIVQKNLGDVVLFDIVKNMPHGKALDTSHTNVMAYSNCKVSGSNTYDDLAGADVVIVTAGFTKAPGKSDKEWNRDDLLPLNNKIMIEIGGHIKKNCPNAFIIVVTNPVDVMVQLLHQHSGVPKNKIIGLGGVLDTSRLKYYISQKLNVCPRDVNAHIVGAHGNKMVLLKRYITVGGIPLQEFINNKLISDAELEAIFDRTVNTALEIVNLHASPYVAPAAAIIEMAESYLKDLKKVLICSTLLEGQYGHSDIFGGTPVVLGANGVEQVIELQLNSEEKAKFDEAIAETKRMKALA

[4] = inhibition of 3D7 malaria parasite growth – strain 3D7 (AID 2306);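 note: 0% = DMSO wells and 100% = chloroquine plus artemisinin control wells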; conditions: P. falciparum 3D7 erythrocytic growth, LDH absorbance, 72 h; at 2 µM; hits give high values
[5] = target: Calcium-dependent protein kinase 1 (Plasmodium falciparum (isolate 3D7)) (UniProt P62344); assay: PfCDPK1 kinase inhibitors, biochemical, TCAMS library (AID 1159585; cut-off not given, nearly all actives have IC50 up to about 0.98 µM;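 note: inhibitors leave more ATP so luminescence rises with inhibition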); conditions: recombinant PfCDPK1, Kinase-Glo ATP depletion luminescence
Chain of Calcium-dependent protein kinase 1 (Plasmodium falciparum (isolate 3D7)) (P62344 whole entry, looked up): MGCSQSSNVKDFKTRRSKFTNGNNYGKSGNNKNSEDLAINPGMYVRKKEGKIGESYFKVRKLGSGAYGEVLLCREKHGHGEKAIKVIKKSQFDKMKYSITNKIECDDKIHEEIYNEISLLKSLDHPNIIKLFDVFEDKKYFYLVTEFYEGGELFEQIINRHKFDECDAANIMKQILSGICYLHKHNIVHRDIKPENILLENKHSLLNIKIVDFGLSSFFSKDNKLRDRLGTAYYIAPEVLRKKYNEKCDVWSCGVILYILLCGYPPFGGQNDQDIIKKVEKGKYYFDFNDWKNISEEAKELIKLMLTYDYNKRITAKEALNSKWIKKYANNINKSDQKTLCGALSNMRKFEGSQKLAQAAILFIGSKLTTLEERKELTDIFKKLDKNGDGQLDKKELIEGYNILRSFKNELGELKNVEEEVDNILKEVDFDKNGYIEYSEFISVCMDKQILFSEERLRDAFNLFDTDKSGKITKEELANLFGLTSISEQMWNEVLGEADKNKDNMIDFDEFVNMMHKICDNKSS

[6] = target: Plasmodium falciparum protein kinase 6 (PK6, PF3D7_1337100) (UniProt Q8IDW1); assay: PfPK6 kinase inhibitors, biochemical, TCAMS library (AID 1159586); conditions: recombinant PfPK6, Kinase-Glo ATP depletion luminescence
Chain of Plasmodium falciparum protein kinase 6 (PK6, PF3D7_1337100) (Q8IDW1 1-305): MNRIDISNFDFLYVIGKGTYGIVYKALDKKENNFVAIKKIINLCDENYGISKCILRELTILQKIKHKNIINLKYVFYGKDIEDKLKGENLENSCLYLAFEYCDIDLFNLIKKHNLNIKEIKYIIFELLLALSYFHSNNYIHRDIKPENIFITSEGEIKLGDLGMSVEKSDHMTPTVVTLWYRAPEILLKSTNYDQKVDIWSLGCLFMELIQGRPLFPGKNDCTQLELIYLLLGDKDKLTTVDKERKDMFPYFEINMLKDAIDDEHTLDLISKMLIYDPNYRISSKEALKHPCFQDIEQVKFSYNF

[7] = target: Protein kinase 7 (PK7), Plasmodium falciparum 3D7 (PF3D7_0213400) (UniProt Q7YTF7); assay: inhibition of Plasmodium PK7 catalytic activity – biochemical, TCAMS antimalarial set, Kinase-Glo luminescence (AID 1159587); conditions: recombinant PfPK7, Kinase-Glo ATP depletion luminescence
Chain of Protein kinase 7 (PK7), Plasmodium falciparum 3D7 (PF3D7_0213400) (Q7YTF7 1-343): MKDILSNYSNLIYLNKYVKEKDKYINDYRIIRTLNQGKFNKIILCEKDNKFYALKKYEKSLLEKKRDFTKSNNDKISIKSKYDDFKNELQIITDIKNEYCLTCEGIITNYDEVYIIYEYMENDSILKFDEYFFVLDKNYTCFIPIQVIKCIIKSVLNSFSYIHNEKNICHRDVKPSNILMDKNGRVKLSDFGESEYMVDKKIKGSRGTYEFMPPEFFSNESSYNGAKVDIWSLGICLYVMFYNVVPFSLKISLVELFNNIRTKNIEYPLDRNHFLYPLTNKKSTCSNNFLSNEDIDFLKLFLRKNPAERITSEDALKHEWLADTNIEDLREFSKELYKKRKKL

[8] = target: Calcium-dependent protein kinase 4 (Plasmodium falciparum (isolate 3D7)) (UniProt Q8IBS5); assay: PfCDPK4 kinase inhibitors, biochemical, TCAMS library (AID 1159588; cut-off not given, nearly all actives have IC50 up to about 0.91 µM); conditions: recombinant PfCDPK4, Kinase-Glo ATP depletion luminescence
Chain of Calcium-dependent protein kinase 4 (Plasmodium falciparum (isolate 3D7)) (Q8IBS5 whole entry, looked up): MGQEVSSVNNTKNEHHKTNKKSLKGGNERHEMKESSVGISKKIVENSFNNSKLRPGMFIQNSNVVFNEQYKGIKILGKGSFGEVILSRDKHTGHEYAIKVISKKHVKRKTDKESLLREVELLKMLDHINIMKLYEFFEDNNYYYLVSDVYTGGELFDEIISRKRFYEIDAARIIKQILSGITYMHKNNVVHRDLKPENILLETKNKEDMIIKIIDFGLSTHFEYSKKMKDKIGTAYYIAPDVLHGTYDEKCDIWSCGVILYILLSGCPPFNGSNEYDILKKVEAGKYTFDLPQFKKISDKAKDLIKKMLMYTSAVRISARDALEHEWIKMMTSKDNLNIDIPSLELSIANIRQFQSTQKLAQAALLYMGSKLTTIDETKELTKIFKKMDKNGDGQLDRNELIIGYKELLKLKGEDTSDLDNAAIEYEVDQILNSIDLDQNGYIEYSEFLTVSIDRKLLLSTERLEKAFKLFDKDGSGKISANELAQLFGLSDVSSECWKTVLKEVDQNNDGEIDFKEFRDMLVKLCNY

O=S(=O)(Nc1cccc(CCN2CCC(N3CCCCC3)CC2)c1)c1ccc(Cl)cc1
inactive: growth inhibition [1] 23% | inhibition [2] 18% | inhibition [3] -1% | outcome [5] | outcome [6] | outcome [7] | outcome [8]
active: growth inhibition [4] 94%

CCOc1ccc(-c2nonc2NC(=O)c2cccs2)cc1OCC
active: growth inhibition [1] 100% | growth inhibition [4] 101%
inactive: inhibition [2] 6% | inhibition [3] 4% | outcome [5] | outcome [6] | outcome [7] | outcome [8]

Cc1ccc(CN2CCN(c3cc4c(cc3Cl)CCN4C(=O)Cc3ccc(NC(=O)c4ccc(C(F)(F)F)cc4)cc3)CC2)cc1
active: growth inhibition [4] 88%
inactive: growth inhibition [1] -8% | inhibition [2] 15% | inhibition [3] 4% | outcome [5] | outcome [6] | outcome [7] | outcome [8]

COc1cccc(NC(=O)c2ccc(NCCCN3CCC(C)CC3)c([N+](=O)[O-])c2)c1
inactive: growth inhibition [1] 46% | inhibition [2] 9% | inhibition [3] -6% | outcome [5] | outcome [6] | outcome [7] | outcome [8]
active: growth inhibition [4] 100%

COc1ccc2ncc(Cl)c(CCN3CCC(NCc4ccc5c(n4)NC(=O)CS5)CC3)c2c1
active: growth inhibition [4] 100%
inactive: growth inhibition [1] 34% | inhibition [2] 26% | inhibition [3] -2% | outcome [5] | outcome [6] | outcome [7] | outcome [8]

CC1(C)N=C(N)N=C(N)N1OCCCOc1c(Cl)cc(Cl)cc1Cl
inactive: inhibition [3] -2% | outcome [5] | outcome [6] | outcome [7] | outcome [8]
active: growth inhibition [1] 97% | inhibition [2] 65% | growth inhibition [4] 94%

CC(=O)c1ccc(N2CCN(CCC3(c4ccc(Cl)c(Cl)c4)COCN(C(=O)c4ccccc4)C3)CC2)cc1 (configuration not stated)
active: growth inhibition [1] 95% | growth inhibition [4] 88%
inactive: inhibition [2] 12% | inhibition [3] 5% | outcome [5] | outcome [6] | outcome [7] | outcome [8]

O=C(Nc1cccc(CN2CCCN(Cc3ccc4c(c3)OCO4)CC2)c1)c1cc2ccccc2s1
active: growth inhibition [4] 95%
inactive: growth inhibition [1] 11% | inhibition [2] 32% | inhibition [3] 2% | outcome [5] | outcome [6] | outcome [7] | outcome [8]

CN1CCc2ccc(NC(=O)Nc3cccc([N+](=O)[O-])c3)cc2C1
active: growth inhibition [4] 87%
inactive: growth inhibition [1] 3% | inhibition [2] -5% | inhibition [3] 0% | outcome [5] | outcome [6] | outcome [7] | outcome [8]

CN(C)C1CCN(Cc2ccc(N3CCN(Cc4cccc5[nH]ccc45)CC3)nc2)CC1
active: growth inhibition [4] 80%
inactive: growth inhibition [1] 17% | inhibition [2] 11% | inhibition [3] -2% | outcome [5] | outcome [6] | outcome [7] | outcome [8]

COc1ccc(-c2cccc(NC(=O)c3cccc(C#N)c3)c2)cc1CN1CCNCC1
inactive: growth inhibition [1] 15% | inhibition [2] 27% | inhibition [3] 0% | outcome [5] | outcome [6] | outcome [7] | outcome [8]
active: growth inhibition [4] 101%

Cc1ccccc1OCCCN1CCN(CC(c2ccc(F)cc2)N2CCN(C(C)C)CC2)CC1 (configuration not stated)
inactive: inhibition [2] 20% | inhibition [3] 2% | outcome [5] | outcome [6] | outcome [7] | outcome [8]
active: growth inhibition [1] 64% | growth inhibition [4] 99%

COC(=O)c1cccc(CNCc2cccc(-c3cccc(-c4nc5c(C)cccc5[nH]4)c3)c2)c1
active: growth inhibition [4] 101%
inactive: growth inhibition [1] 47% | inhibition [2] -1% | inhibition [3] 3% | outcome [5] | outcome [6] | outcome [7] | outcome [8]

CN1CCN(CC(=O)Nc2ccc(-c3ccc(-c4nc5ccc(C(F)(F)F)cc5[nH]4)cc3)cc2)CC1
active: growth inhibition [1] 98% | growth inhibition [4] 101%
inactive: inhibition [2] 43% | inhibition [3] -3% | outcome [5] | outcome [6] | outcome [7] | outcome [8]

COc1cccc(C(=O)N2CCOC(CCN3CCC(c4ccccc4)CC3)(c3ccc(Cl)c(Cl)c3)C2)c1 (configuration not stated)
active: growth inhibition [1] 63% | growth inhibition [4] 87%
inactive: inhibition [2] 38% | inhibition [3] -2% | outcome [5] | outcome [6] | outcome [7] | outcome [8]

O=C(C1COc2ccccc2O1)N(CCCn1ccnc1)Cc1csc(-c2ccc(CNCc3ccccc3)cc2)n1 (configuration not stated)
active: growth inhibition [4] 100%
inactive: growth inhibition [1] 18% | inhibition [2] 15% | inhibition [3] -1% | outcome [5] | outcome [6] | outcome [7] | outcome [8]

Oc1ccc(-c2ccccc2)cc1CN1CCCCC1
inactive: inhibition [2] 3% | inhibition [3] -1% | outcome [5] | outcome [6] | outcome [7] | outcome [8]
active: growth inhibition [1] 70% | growth inhibition [4] 93%

CCOC(=O)c1cc(Cl)cc(Cl)c1OCCCON1C(N)=NC(N)=NC1(C)C
inactive: inhibition [3] -6% | outcome [5] | outcome [6] | outcome [7] | outcome [8]
active: growth inhibition [1] 97% | inhibition [2] 70% | growth inhibition [4] 93%

CCOc1ccnc(=O)[nH]1
inactive: inhibition [2] -4% | inhibition [3] 5% | outcome [5] | outcome [6] | outcome [7] | outcome [8]
active: growth inhibition [1] 95% | growth inhibition [4] 97%

N#Cc1ccc(-c2ccc(C(=O)Nc3ccc4c(c3)CCN(C3CCC3)CC4)nc2)cn1
inactive: growth inhibition [1] 15% | inhibition [2] 24% | inhibition [3] -1% | outcome [5] | outcome [6] | outcome [7] | outcome [8]
active: growth inhibition [4] 85%

Oc1ccc2[nH]c(-c3ccc(OC(F)(F)F)cc3)nc2c1CNC1CCCC1
active: growth inhibition [1] 97% | growth inhibition [4] 99%
inactive: inhibition [2] 32% | inhibition [3] 0% | outcome [5] | outcome [6] | outcome [7] | outcome [8]

O=C(CSc1nn(-c2ccccc2)c(=S)s1)c1c[nH]c2ccccc12
inactive: inhibition [2] -7% | inhibition [3] -1% | outcome [5] | outcome [6] | outcome [7] | outcome [8]
active: growth inhibition [1] 68% | growth inhibition [4] 93%

Cc1c(Cc2ccc(F)cc2)c(Cl)nc2nc(N)nc(N)c12
inactive: growth inhibition [1] 1% | inhibition [3] -2% | outcome [5] | outcome [6] | outcome [7] | outcome [8]
active: inhibition [2] 66% | growth inhibition [4] 92%

Cc1cc(CNCCCCCCNCc2ccc(Cl)cc2)ccc1O
active: growth inhibition [4] 96%
inactive: growth inhibition [1] 0% | inhibition [2] 23% | inhibition [3] -2% | outcome [5] | outcome [6] | outcome [7] | outcome [8]

Cc1c(C(=O)Nc2cc(Sc3ccc(F)cc3)cc([N+](=O)[O-])c2)sc2ncn(Cc3ccccc3F)c(=O)c12
inactive: growth inhibition [1] 45% | inhibition [2] 2% | inhibition [3] 5% | outcome [5] | outcome [6] | outcome [7] | outcome [8]
active: growth inhibition [4] 98%

Cc1cccc2[nH]c(-c3ccc(-c4cccc(CNCCCNS(C)(=O)=O)c4)s3)nc12
inactive: growth inhibition [1] 19% | inhibition [2] 20% | inhibition [3] 2% | outcome [5] | outcome [6] | outcome [7] | outcome [8]
active: growth inhibition [4] 99%

Cn1nccc1C(=O)NCCNCc1ccc(-c2ccc(-c3nc4ccccc4[nH]3)s2)cc1
active: growth inhibition [1] 97% | growth inhibition [4] 101%
inactive: inhibition [2] 23% | inhibition [3] -9% | outcome [5] | outcome [6] | outcome [7] | outcome [8]

Oc1cc(Nc2ccnc3cc(-c4ccc(CN5CCCCC5)o4)ccc23)c(Cl)cc1F
active: growth inhibition [1] 81% | growth inhibition [4] 101%
inactive: inhibition [2] 30% | inhibition [3] 5% | outcome [5] | outcome [6] | outcome [7] | outcome [8]

O=C(Nc1cccc(-c2cc3ccccc3[nH]2)c1)C1CCN(Cc2ccccc2O)CC1
inactive: growth inhibition [1] 25% | inhibition [2] 34% | inhibition [3] -1% | outcome [5] | outcome [6] | outcome [7] | outcome [8]
active: growth inhibition [4] 95%

N#Cc1ccc(-c2ccc(C(=O)NCCCCN3CCC(c4cn(CCCO)c5ccccc45)CC3)cc2)cc1
active: growth inhibition [1] 56% | growth inhibition [4] 98%
inactive: inhibition [2] 31% | inhibition [3] -2% | outcome [5] | outcome [6] | outcome [7] | outcome [8]

Clc1ccc(OCc2ccccc2)c(Cc2ccc(-c3nc4ccncc4[nH]3)o2)c1
inactive: growth inhibition [1] 6% | inhibition [2] 2% | inhibition [3] -2% | outcome [5] | outcome [6] | outcome [7] | outcome [8]
active: growth inhibition [4] 99%

CC(=O)c1c(Nc2c(C)cc(C)cc2C)oc(C)cc1=O
inactive: inhibition [2] 7% | inhibition [3] 7% | outcome [5] | outcome [6] | outcome [7] | outcome [8]
active: growth inhibition [1] 83% | growth inhibition [4] 95%

Cc1ccccc1Nc1nc(NCc2ccccc2)nc2ccccc12
active: growth inhibition [4] 88%
inactive: growth inhibition [1] 35% | inhibition [2] 39% | inhibition [3] -3% | outcome [5] | outcome [6] | outcome [7] | outcome [8]

CC1(C)N=C(N)N=C(N)N1OCCCOc1cccc2ccccc12
inactive: inhibition [3] 4% | outcome [5] | outcome [6] | outcome [7] | outcome [8]
active: growth inhibition [1] 86% | inhibition [2] 67% | growth inhibition [4] 95%

Cc1cccc2[nH]c(-c3ccc(-c4cccc(NC(=O)Nc5ccc(Cl)cc5)c4)s3)nc12
active: growth inhibition [1] 52% | growth inhibition [4] 102%
inactive: inhibition [2] 25% | inhibition [3] -1% | outcome [5] | outcome [6] | outcome [7] | outcome [8]

CCOc1ccccc1C=CC(=O)Nc1ccc2nc(N3CCN(C)CC3)cc(C)c2c1
active: growth inhibition [1] 91% | growth inhibition [4] 102%
inactive: inhibition [2] 16% | inhibition [3] -1% | outcome [5] | outcome [6] | outcome [7] | outcome [8]

COC(=O)c1ccccc1N1CCN(CCCCNC(=O)c2ccc(NC(=O)c3cc(Cl)cc(Cl)c3)cc2)CC1
inactive: growth inhibition [1] 42% | inhibition [2] 20% | inhibition [3] 0% | outcome [5] | outcome [6] | outcome [7] | outcome [8]
active: growth inhibition [4] 100%

CC1(C)N=C(NC(=O)c2cc([N+](=O)[O-])cc([N+](=O)[O-])c2)N=C(N)N1OCc1cccc2ccccc12
active: inhibition [2] 66% | growth inhibition [4] 94%
inactive: growth inhibition [1] 20% | inhibition [3] -6% | outcome [5] | outcome [6] | outcome [7] | outcome [8]

COc1cccc(OC)c1-c1ccccc1NC(=O)N1CCCc2cc(C)ccc21
active: growth inhibition [1] 84% | inhibition [2] 51% | growth inhibition [4] 82%
inactive: inhibition [3] 5% | outcome [5] | outcome [6] | outcome [7] | outcome [8]
